Laboratory results reported in PubChem BioAssay (NCATS).
Where “and” joins values, the source holds several entries; their conditions need not be identical. Equal entries are not always repeated. Inconclusive results are not listed. A structure can be active in one record and inactive in another. Unmarked numbers belong to inactive results. Calls of active or inactive are those of the source. Calls come from the whole dose curve; as a rule, active = well fitted cell-killing curve with a large enough effect; inconclusive = small, poorly fitted or top-dose-only effect; inactive = flat fitted curve, though single readings scatter. Peptide text beside a SMILES is read from it.

Assay: qHTS of pediatric cancer cell lines to identify multiple opportunities for drug repurposing: Primary screen for BT-37 cells (AID 1347094)
Conditions: BT-37 viability, CellTiter-Glo luminescence, 48 h; series mostly up to 57.3 µM; activity change, negative = cytotoxic: at the top concentration
Excerpt: Drug repurposing or repositioning has been offered as a strategy for drug development in oncology programs. This approach has special potential for childhood cancers and other rare or orphan diseases, where the expected return on new drug development has been a disincentive to pharmaceuticals. […] In this project we exploit the poly-pharmacology of drugs to discover new indications via phenotypic screening of a panel of 19 well-characterized cell lines derived from solid tumors seen in children and adolescents. The goal is to identify approved drugs with previously unrecognized anticancer properties that has the potential to reveal new mechanisms and biological processes involved in carcinogenesis or drug resistance. We employed a titration-based paradigm (quantitative high-throughput screening or qHTS), where all compounds were tested at multiple concentrations for their effect on cell viability. Concentration-response curves (CRCs) were derived directly from the primary screen, and both potency and efficacy values were used to identify compounds with robust bioactivity profiles. We screened the NIH Chemical Genomics Center (NCGC) Pharmaceutical Collection (NPC) and Mechanism Interrogation Plate (MIPE) small molecule collections of approved and investigational compounds against these cell lines; and measured metabolically active cells after 48 hours of compound treatment as a proxy for cell viability. […] Assay Submitter: Nathalia J. Martinez, National Center for Advancing Translational Sciences, National Institutes of Health, Rockville, MD, USA; email: natalia.martinez@nih.gov Shen, M et al. Quantitative high-throughput phenotypic screening of pediatric cancer cell lines identifies multiple opportunities for drug repurposing. Oncotarget 2017 Dec 19;9(4):4758-4772. PMID 29435139.
The cells were obtained from University of North Carolina (UNC), Pediatric Preclinical Testing Program (PPT), and Coriell Institute (CI). qHTS cell viability assay: Cells were assayed in growth media at a density of 500-1,000 cells/well. Five microliters of cells were dispensed into 1,536-well, white, solid-bottom, TC-treated plates (Greiner Bio One) using a multidrop dispenser and incubated at 37 degrees C, 5% CO2, under a humidified atmosphere for 5 hours. Twenty-three nanoliters of compounds and controls (neutral control DMSO or positive control bortezomib at final concentration of 2.3 µM) were subsequently transferred by Kalypsys pintool. For primary screens, the MIPE collection was tested at 11-point dilutions (final concentrations range from 0.78 nM to 46 µM) and the NPC collection at 8-point dilutions (final concentrations range from 0.59 nM to 46 µM). Compounds tested in follow-up screens were assayed at 11-point dilutions. Cells were incubated for 48 hours, followed by addition of 3 µL of CellTiter-Glo (Promega). After a 15 min incubation at room temperature, samples were analyzed for luminescence intensity using a ViewLux High-throughput CCD imager equipped with clear filters.
Potency is the fitted concentration of half-maximal effect.

Question: Which Potency does the source give for `COC(=O)[C@H](Cc1ccccc1)NC(=O)[C@@H](N)CC(=O)O` (H-Asp-Phe-OMe) here?
Answer: inactive

Question: With `COC(=O)C1=C(C)NC(C)=C(C(=O)OCCCN2CCC(c3ccccc3)(c3ccccc3)CC2)C1c1cccc([N+](=O)[O-])c1` (stereo not given) as the compound, how does the “activity change, negative = cytotoxic” value read?
Answer: 5.9%

Question: With `COC(=O)N[C@H](C(=O)N[C@@H](Cc1ccccc1)[C@@H](O)CN(Cc1ccc(-c2ccccn2)cc1)NC(=O)[C@@H](NC(=O)OC)C(C)(C)C)C(C)(C)C` as the compound, how does the Potency read?
Answer: inactive

Question: For `CCN(CCO)CCCC(C)Nc1ccnc2cc(Cl)ccc12` (stereo not given), which activity change, negative = cytotoxic is on record?
Answer: 5.71% [at 6.03 µM]

Question: What about the Potency of the same compound?
Answer: 3.85 µM (active)

Question: For `CC(=O)NC[C@H]1CN(c2ccc(N3CCOCC3)c(F)c2)C(=O)O1`, which “activity change, negative = cytotoxic” value is on record?
Answer: -6.88%

Question: Which “activity change, negative = cytotoxic” value does the source give for `O=C(CS(=O)Cc1ccco1)NCC=CCOc1cc(CN2CCCCC2)ccn1` (stereo not given) here?
Answer: 15.9%

Question: For `CC(S)C(=O)NCC(=O)O` (stereo not given), which Potency is on record?
Answer: inactive

Question: Which Potency does the source give for `CN(c1nccc(=O)[nH]1)C1CCN(c2nc3ccccc3n2Cc2ccc(F)cc2)CC1` here?
Answer: inactive

Question: With `CC(=O)Nc1ccc(O)cc1` as the compound, how does the “activity change, negative = cytotoxic” value read?
Answer: -8.45%

Question: For `COc1ccc(C2(C#N)CCC(C(=O)O)CC2)cc1OC1CCCC1` (stereo not given), which “activity change, negative = cytotoxic” value is on record?
Answer: 5.27%

Question: With `CCN(CC)CCOc1ccc(Nc2ncc3cc(-c4c(Cl)cccc4Cl)c(=O)n(C)c3n2)cc1` as the compound, how does the Potency read?
Answer: 6.11 µM (active)

Question: Which “activity change, negative = cytotoxic” value does the source give for `Clc1ccc(C(Cn2ccnc2)OCc2ccc(Sc3ccccc3)cc2)c(Cl)c1` (stereo not given) here?
Answer: 5.64%

Question: For `O=c1c(O)c(-c2ccc(O)cc2O)oc2cc(O)cc(O)c12`, which “activity change, negative = cytotoxic” value is on record?
Answer: -0.944%

Question: For `CCC1=C(C)CN(C(=O)NCCc2ccc(S(=O)(=O)NC(=O)NC3CCC(C)CC3)cc2)C1=O` (stereo not given), which Potency is on record?
Answer: inactive

Question: For `Cc1cc2cc3c(C)cc(=O)oc3c(C)c2o1`, which “activity change, negative = cytotoxic” value is on record?
Answer: 1.29%

Question: Which “activity change, negative = cytotoxic” value does the source give for `C[C@]12CCC(=O)C=C1CC[C@@H]1[C@H]2[C@@H](O)C[C@@]2(C)[C@H]1CC[C@]2(O)C(=O)CO` here?
Answer: 28.4%

Question: Which Potency does the source give for `COCCCOc1ccnc(CS(=O)c2nc3ccccc3[nH]2)c1C` (stereo not given) here?
Answer: inactive

Question: For `CC1=C(C)C(=O)C(C(CCCCCC(=O)O)c2ccccc2)=C(C)C1=O` (stereo not given), which Potency is on record?
Answer: inactive

Question: With `CN(C)CCc1c[nH]c2ccc(Cn3cncn3)cc12` as the compound, how does the Potency read?
Answer: 19.3 µM (active)

Question: Which Potency does the source give for `O=C1c2ccccc2-c2n[nH]c3cccc1c23` here?
Answer: 3.43 µM (active)

Question: Which Potency does the source give for `CCCCc1ccc2nc(NC(=O)OC)[nH]c2c1` here?
Answer: 43.2 nM (active) and 61.7 nM (active)

Question: For `Cn1c(NCCN(CCO)CCCc2ccc([N+](=O)[O-])cc2)cc(=O)n(C)c1=O`, which “activity change, negative = cytotoxic” value is on record?
Answer: -6.94%

Question: With `CC(C)[C@H](N)C(=O)OCCOCn1cnc2c(=O)[nH]c(N)nc21` as the compound, how does the Potency read?
Answer: inactive

Question: With `Nc1ccn([C@@H]2O[C@H](CO)[C@@H](O)C2O)c(=O)n1` (stereo not given in full) as the compound, how does the “activity change, negative = cytotoxic” value read?
Answer: 12.5%

Question: With `CCC(C)(Oc1ccc(C2(c3ccc(OC(C)(CC)C(=O)O)cc3)CCCCC2)cc1)C(=O)O` (stereo not given) as the compound, how does the “activity change, negative = cytotoxic” value read?
Answer: 15.8%

Question: Which “activity change, negative = cytotoxic” value does the source give for `Cc1cc(O)c2c(c1)C(=O)c1cc(O)cc(O)c1C2=O` here?
Answer: -4.73%

Question: For `O=C1NC(=O)C(c2ccccc2[N+](=O)[O-])=C1Nc1ccc(O)c(Cl)c1`, which “activity change, negative = cytotoxic” value is on record?
Answer: 1.96%

Question: Which Potency does the source give for `COc1cc(Nc2c(C#N)cnc3cc(OCCCN4CCN(C)CC4)c(OC)cc23)c(Cl)cc1Cl` here?
Answer: 17.4 µM (active)

Question: Which “activity change, negative = cytotoxic” value does the source give for `CN(C)C(=O)[C@H](O)[C@H](Cc1ccccc1)NC(=O)c1cc2cc(Cl)ccc2[nH]1` here?
Answer: 6.42%

Question: For `CC(C)C[C@H](NC(=O)[C@H](Cc1ccccc1)NC(=O)c1cnccn1)B(O)O`, which Potency is on record?
Answer: 0.0347 µM (active)

Question: With `NCCCCNCCCN` as the compound, how does the “activity change, negative = cytotoxic” value read?
Answer: 0.49%

Question: For `NC(=NCc1ccccc1)NC(=O)c1nc(Cl)c(N)nc1N`, which “activity change, negative = cytotoxic” value is on record?
Answer: 9.32%

Question: Which Potency does the source give for `O=C(O)c1cccnc1Nc1cccc(C(F)(F)F)c1` here?
Answer: inactive

Question: For `Oc1ccc(-c2nc(-c3ccc(F)cc3)c(-c3ccncc3)[nH]2)cc1`, which “activity change, negative = cytotoxic” value is on record?
Answer: -17.7%

Question: For `CCC[C@@H]1C[C@@H](C(=O)N[C@@H]([C@H]2O[C@H](SC)[C@H](O)[C@@H](O)[C@H]2O)[C@@H](C)O)N(C)C1`, which Potency is on record?
Answer: inactive

Question: Which “activity change, negative = cytotoxic” value does the source give for `Cc1cccc(C#Cc2ccccc2)n1` here?
Answer: 6.82%

Question: Which Potency does the source give for `N[C@@H](Cc1cc(I)c(Oc2cc(I)c(O)c(I)c2)c(I)c1)C(=O)O` here?
Answer: inactive

Question: Which Potency does the source give for `CS(=O)(=O)OCCCCOS(C)(=O)=O` here?
Answer: inactive

Question: With `Cc1c(OCC(F)(F)F)ccnc1CS(=O)c1nc2ccccc2[nH]1` (stereo not given) as the compound, how does the Potency read?
Answer: inactive
